These results are taken from the supplement of paper PMC6555819.

Holding throughout (experiment): PBM binding z-score (relative to random genomic background probes); higher = stronger binding; sequences stand for … in GC…GCGATTGACAGCGTAGAATGAAGG
The test system of assay [1] is RARb homodimer (NR concentration 270 nM). Summed up: (§1)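 Ligand-free nuclear receptor dimers were applied to custom Agilent 4×180K protein-binding microarrays whose double-stranded probes carried direct-repeat seeds, single-nucleotide variants, half-site ablations and random human genomic background sequences in 34-nt variable regions. Incubation lasted 1 h. Binding z-scores were computed against the random background probes from regression-normalized fluorescence.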

The subject of assay [2] is RARg:RXRa (NR concentration 270 nM, RXRa partner concentration 90 nM). Summed up: as §1
Assay [3] has as its system RARg homodimer (NR concentration 270 nM). Summed up: as §1
The test system of assay [4] is RXRa DBDmut IVT, anti-RXR (DBD mutation: RXRa K156A/R161A, NR concentration 90 nM). Summed up:
as §1

In assay [5] the test system is RXRa homodimer (NR concentration 180 nM). The gist of the method:
as §1

The test system of assay [6] is THRa:RXRa (NR concentration 90 nM, RXRa partner concentration 90 nM). Summed up:
as §1

In assay [7] the test system is THRa homodimer (NR concentration 90 nM). Summed up: as §1
Assay [8] relates to VDR:RXRa (NR concentration 270 nM, RXRa partner concentration 90 nM). Summed up:
as §1

Assay [9] concerns VDR homodimer (NR concentration 270 nM). Summed up:
as §1

In the case of ATCGAAAGGTCGAAGGTGACTATACCCACCCGAA, the PBM binding z-score in [1] was 2.48; in assay [2], 4.16; in assay [3], 3.63; in [4], 1.17; in assay [5], 4.99; in assay [6], 2.33. The results for the PBM binding z-score in assay [7], in assay [8] and in assay [9] were 0.209, 2.9 and 0.592, respectively.
In the case of ATATTTAGGTTAGGGTCATTCAGAAAGTAGGGAA, the PBM binding z-score in [1] was 3.47; in assay [2], 4.06; in [3], 3.55; in assay [4], 2.76; in [5], 4.71; in [6], 4.2. Also, the PBM binding z-score worked out at 3.85 in [7] and 4.22 in [9].
With CTATGTAGGTTAAGGGGGTCATTCACTTTGAAAG, the PBM binding z-score was 3.95 in assay [1]; 5.11 in assay [2]; 4.05 in assay [3]; 2.33 in assay [4]; 5.85 in [5]; 3.53 in assay [6]. In addition, the PBM binding z-score is 1.72 in [7], 7.21 in assay [8] and 5.5 in [9].
CCTACAGGGCCAAAGGTCATTGATTCCAATGCTC: the PBM binding z-score in [1] worked out at 4.75; in assay [2], 6.13; in assay [3], 5.66; in [4], 1.95; in [5] it was 7.35; in assay [6] it was 3.46. Moreover, the PBM binding z-score in assay [7] is 0.651; in assay [9] it was 2.73.
Regarding CGAACTAGGTCACCAGGTCAGTGAAGAGGTTGGA, the PBM binding z-score was 4.64 in assay [1]; 5.69 in assay [2]; 6.17 in assay [3]; 1.7 in assay [4]; 4.83 in assay [5]; 3.89 in [6]. The PBM binding z-score in assay [7] was determined as 2.72; in [9], 1.52.
In the case of ACTCGGAGGACAAAGGTCAGAACTACGCCAGTGA, the PBM binding z-score in assay [1] came out at 3.96; in assay [2] it was 5.75; in [3] it was 4.61; in assay [4], 1.08; in [5], 4.75; in assay [6], 3.28. For the same sequence, the values for the PBM binding z-score in assay [7] and in [9] were 0.786 and 0.984, respectively.
In the case of CCTTACGGGTCTCTCCAGGTTATAGCATCGGAGT, the PBM binding z-score was 0.324 in assay [1]; 0.139 in assay [2]; 0.231 in assay [3]; -0.347 in assay [4]; 0.0573 in assay [5]; 3.09 in assay [6]. In addition, the figures for the PBM binding z-score in assay [7] and in assay [9] were 0.346 and 0.105, respectively.
As to ATATGTAGGTCATCGGGTCATTCAGTTTGCGCAT, the PBM binding z-score in [1] was determined as 4.63; in [2], 6.21; in assay [3], 5.6; in [4], 2.92; in assay [5] it was 6.72; in [6], 4.16. The PBM binding z-score in assay [7] was found to be 3; in assay [8] it was 6.28; in assay [9] it was 5.1.
As for AGTAAAAGTTCACTAGGTAACGTAAGATTCAGCT, the PBM binding z-score came out at 3.39 in assay [1]; 4.08 in [2]; 4.93 in [3]; 4.22 in assay [4]; 3.39 in assay [5]; 1.8 in assay [6]. In addition, the PBM binding z-score is 0.341 in [7] and 3.76 in assay [9].
Regarding CGAACTGGGTCAAAGGACAGTGAAAGGCGACGTA, the PBM binding z-score in [1] amounted to 2.58; in assay [2] it was 3.7; in assay [3], 3.67; in assay [4], 0.996; in assay [5] it was 3.11; in assay [6], 1.95. In addition, the PBM binding z-score was determined as 0.161 in assay [7] and 0.185 in assay [9].
In the case of CCTACTGGGCCAAAGGTCCTTGATTCCAATGCTC, the PBM binding z-score was 0.379 in [1]; 0.102 in [2]; -0.124 in assay [3]; -0.459 in [4]; 0.121 in [5]; -0.00931 in assay [6]. Also, the PBM binding z-score is -0.139 in assay [7] and -0.217 in assay [9].
For the sequence CCTGCTCGGTCAATGGTCAGCTAAAGCAGCTCGC, the PBM binding z-score in assay [1] is 1.62; in assay [2], 1.65; in [3], 2.47; in [4] it was 0.331; in [5], 0.053; in assay [6], -0.136. The PBM binding z-score in [7] is -0.403; in [9], -0.799.
For ATACGTAGGTTAGGGTCATTCAGAAAGTAGGGAA, the PBM binding z-score in assay [1] came to 3.19; in assay [2], 4.12; in [3], 3.37; in [4] it was 2.35; in assay [5], 5.33; in assay [6], 4.07. For the same sequence, the results for the PBM binding z-score in [7] and in assay [9] were 2.92 and 3.67, respectively.
AGTCAAAGTTCACTAGGCAACGTAAGATTCAGCT: the PBM binding z-score in assay [1] came out at 3.63; in assay [2] it was 4.84; in [3], 5.8; in [4], 4.16; in assay [5] it was 3.89; in [6] it was 1.4. Also, the PBM binding z-score in assay [7] is -0.365; in assay [9], 3.61.
